Assay outcomes (PubChem)
The full list was thinned out, with hits kept by preference.
FBPA Giardia inh = blocks Giardia fructose-bisphosphate aldolase activity | 290,000 compounds, 0.71% hits | AID 2451 | purified Giardia FBPA | Potency, µM (series often up to 59.6 µM), for inactives: at the highest dose activity, negative = inhibition, hits mostly inhibitors; also: potency is read from the fitted curve at half-maximal effect; % is scaled to controls: 0 for no effect and ±100 for the full control effect; nearly all actives have a fitted effect of over 55% in size
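40 nM FBPA preincubated 10 min at RT with compound (up to 57.5 uM final), then substrate plus GAPDH/TPI/NAD/arsenate coupling and diaphorase/resazurin added. Fluorescence read after 20 min at RT, 525/598 nm.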
Cycloheximide cs = counter-screen hit for Shiga toxin inhibitors, cycloheximide. max response, %. cell reporter, cycloheximide protein synthesis inhibition counterscreen. 300,000 compounds, 12% hits; in the data active = max response mostly above about 13%, no sharp cut-off; inactive = mostly below about 14%; also: read at 38.3 µM for the half of the compounds with a filed dose; 0% is about no effect
TbPYK inhibitor = blocks Trypanosoma brucei pyruvate kinase. Potency, µM (doses to about 76.8 µM), without a hit: at the top dose activity, negative = inhibition, hits mostly inhibitors. Q57TT1. 410,000 compounds, 0.12% hits. AID 624173. TbPYK enzyme, Kinase-Glo Plus ATP luminescence, 45 min; also: potency is read from the fitted curve at half-maximal effect; % is scaled to controls: 0 for no effect and ±100 for the full control effect; nearly all actives have a fitted effect of over 50% in size
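Enzyme and substrate buffer are dispensed first and compound is pin-transferred. ADP at 130 uM final then starts the reaction, which runs 45 min at room temperature. Detection reagent is added for 10 min before luminescence is imaged.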
LmPK inh = blocks Leishmania mexicana pyruvate kinase activity; Q27686; purified LmPK, Kinase-Glo ATP luminescence, 1 h; Potency, µM (series often up to 57.5 µM), inactives show top-dose activity change, negative = inhibition, actives largely listed as inhibitors; 290,000 compounds, 0.37% hits; AID 1721; also: potency is read from the fitted curve at half-maximal effect; % is scaled to controls: 0 for no effect and ±100 for the full control effect
Target sequence (Q27686 whole entry, looked up): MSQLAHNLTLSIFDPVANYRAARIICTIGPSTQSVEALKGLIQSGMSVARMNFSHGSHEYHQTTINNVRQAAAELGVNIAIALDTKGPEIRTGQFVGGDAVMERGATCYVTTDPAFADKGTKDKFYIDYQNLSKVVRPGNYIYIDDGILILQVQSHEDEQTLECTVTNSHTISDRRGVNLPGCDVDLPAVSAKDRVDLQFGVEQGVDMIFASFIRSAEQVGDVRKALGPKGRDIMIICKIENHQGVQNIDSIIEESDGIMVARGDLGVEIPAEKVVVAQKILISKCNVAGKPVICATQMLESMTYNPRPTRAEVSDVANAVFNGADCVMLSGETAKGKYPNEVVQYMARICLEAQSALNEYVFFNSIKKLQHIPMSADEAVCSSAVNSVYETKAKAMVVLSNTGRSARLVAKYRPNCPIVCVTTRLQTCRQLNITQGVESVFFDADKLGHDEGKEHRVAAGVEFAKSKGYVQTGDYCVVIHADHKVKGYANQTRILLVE
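Purified LmPK (0.1 nM) with 0.5 mM PEP and 0.1 mM ADP in imidazole buffer pH 7.2 with MgCl2/KCl, 1 h at room temperature. ATP formed was read by luciferase luminescence and normalized to no-enzyme and uninhibited controls.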
Shiga inhibitor = Shiga toxin inhibition; inhibition, % at 38.7 µM; AID 2315; Vero cells, Shiga toxin protein synthesis inhibition reporter; 290,000 compounds, 9.2% hits; in the data active = inhibition mostly above about 28%, no sharp cut-off; inactive = mostly below about 43%; also: 0% is about no effect
Sm TGR block = S. mansoni TGR enzyme inhibition. Q962Y6. AID 485364. Potency, µM (top dose mostly 114 µM), for the others: top-dose activity change, negative = inhibition, most hits filed as inhibitors. purified TGR, DTNB reduction, TNB absorbance 405 nm. 360,000 compounds, 3% hits; also: potency is read from the fitted curve at half-maximal effect; % is scaled to controls: 0 for no effect and ±100 for the full control effect; nearly all actives have a fitted effect of over 60% in size
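TGR 20 nM + NADPH 100 uM (dispensed conc.), cpd preinc 15 min RT; start with NADPH (500 uM addition) then DTNB (15 mM addition). Kinetic TNB absorbance, 405 nm filter. Four-parameter Hill fit across titration.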
An asterisk follows results filed as active; ? = inconclusive; nt = not tested or not shown; [ ] = another dose, or the depositor's remark. Unless noted, calls follow the shape of the dose curve; as a rule, active = well fitted curve in the direction sought with a large enough effect; inconclusive = small, poorly fitted or top-dose-only effect, or another doubt; inactive = no such curve, though single readings can be large; an effect the other way counts as inactive or inconclusive.

SMILES	FBPA Giardia inh	Cycloheximide cs	TbPYK inhibitor	LmPK inh	Shiga inhibitor	Sm TGR block
Cc1cn(CC(=O)N2CCN(c3ccccn3)CC2)c(=O)[nH]c1=O	nt	nt	3%	nt	nt	nt
O=C(O)c1cccc(Cn2c(Cl)c(/C=N/NC(=O)c3ccco3)sc2=O)c1	-14%	33*	-13%	-1%	27*	45µM*
Cc1ccc(OCC(=O)N(Cc2ccc(Cl)cc2)Cc2ccco2)cc1C	nt	nt	-2%	nt	nt	-5%
COC(=O)c1nc(NC(=O)C(C)(C)C)n[nH]1	0%	-2	2%	-10%	10	32µM*
N#CCCn1c(=O)c(-c2ccccc2)nc2cnc(N3CCNCC3)nc21	0%	nt	-1%	nt	nt	nt
COc1ccccc1CN1CCC(CNC(=O)c2cnn(-c3ccc(Cl)cc3)c2C2CCN(C(=O)OC(C)(C)C)CC2)CC1	nt	nt	0%	nt	nt	6%
COc1cccc(-c2nc(-c3ccc4c(c3)NC(=O)CO4)cs2)c1	0%	50*	-11%	3%	105*	?
COCCCn1c(SCC(=O)n2c(C)c(C)c3ccccc32)nnc1-c1ccoc1C	0%	7	-6%	1%	55	45µM*
C=CCn1c(-c2csc(-c3ccccc3)n2)n[nH]c1=S	-3%	-3	-35%	0%	-14	-2%
Cc1cccc(NC(=O)c2cnn(C)c2)c1C	0%	-3	-8%	-1%	-4	-5%
COc1cccc(-n2nnnc2S(C)(=O)=O)c1	1%	13	-9%	3%	-13	2.8µM*
Nc1ncnc2c1ncn2[C@@H]1O[C@H](C(=O)N2CCN(Cc3ccccn3)CC2)[C@@H](O)[C@H]1O	nt	nt	-4%	nt	nt	nt
O=C(NCc1ccco1)c1cc(-c2ccc(Cl)cc2)on1	-2%	20*	7%	-3%	77	-1%
COC(=O)c1cc(NC(=O)[C@H](CCS(C)(=O)=O)N2Cc3ccccc3C2=O)cc(C(=O)OC)c1	nt	nt	2%	nt	nt	-36%
CCOc1ccc(NC(=O)CCC(=O)N/N=C/c2ccc3c(c2)OCO3)cc1	2%	23*	1%	-6%	28	1%
O=C(O)CCSc1nnc(SCC(=O)NC2CCS(=O)(=O)C2)s1 (stereo unspecified)	nt	nt	-21%	nt	nt	nt
CCCCCCN1CC(O)=C(c2ccccc2)C1=N	5%	6	-9%	9%	-7	-6%
Cn1c(=O)[nH]c(=O)c2c1nc(Br)n2CCC(=O)c1ccccc1	0%	-1	-3%	1%	-13	13µM*
Cc1ccc(C(=O)O)cc1-c1ccc(C=C2C(=O)c3ccccc3C2=O)o1	-13%	2	3%	2%	12	45µM*
C/C(=N\NC(=O)C(N)=O)c1ccc(OC(F)F)cc1	-1%	14	0%	-7%	11	10%
COCCNC(=O)c1ccc(N2CCCCC2)c(NS(=O)(=O)c2ccc(C)cc2)c1	?	16*	-12%	6%	-1	-34%
Cc1ccc(-c2noc(-c3ccccc3NC(=O)C3CC(=O)N(c4ccccc4C)C3)n2)cc1 (stereo unspecified)	nt	nt	2%	nt	nt	7%
Cc1ccc(S(=O)(=O)CCC(=O)Nc2nc(-c3ccncc3)cs2)cc1	7%	-2	?	-1%	-5	?
Cc1ccccc1Nc1cc(C(=O)NCc2cccs2)c2ccccc2n1	nt	nt	1%	nt	nt	4%
Nc1c(C(=O)c2ccccc2)oc2ccccc12	-2%	22*	-3%	-1%	28	0%
COc1cc(C(C)=O)ccc1OCc1nnc(-c2ccccc2Br)o1	8%	16*	0%	3%	60*	1%
Cc1cccc(N2CCN(C(=O)c3ccc4nc(N5CCCCC5)sc4c3)CC2)c1C	4%	3	0%	1%	31	7%
Cc1ccc(-n2ncc3c2CC(C)(C)CC3NC(=O)c2ccccn2)cc1 (stereo unspecified)	8%	21*	-1%	2%	-2	-7%
